Out of some 290,000 compounds screened, about 1,800 (0.62%) were called active. The sample holds actives, similar compounds and a random draw of the others, so the mix is not that of the screen. No stated cut-off is given here; in the data, active means inhibition above about 50%; inactive means the rest.
Assay: inhibition of NOD2-driven NF-kB reporter – cell-based, luminescence, uHTS, HEK293 (AID 1566)
Conditions: HEK293 NOD2/NF-kB luciferase reporter, at 4 µM, hits give high values

SMILES	inhibition
Cc1ccc(NC(=S)N(C)C)cc1C	-14.4% (inactive)
C/C(Cn1nnc([N+](=O)[O-])n1)=N\NC(=O)c1cccc(Cl)c1	48.8% (inactive)
CCCc1cc(=O)n2nc(N3CCC(C(=O)N4CCN(c5ccc(OC)cc5)CC4)CC3)sc2n1	62.2% (active)
Cc1ccc(NS(=O)(=O)c2ccc(-c3cnc(C4CC4)o3)cc2)cc1	-3.1% (inactive)
COc1ccc(N2C(=O)c3ccccc3NC23CCC(C)CC3)cc1 (stereo not drawn)	-58.1% (inactive)
COc1ccccc1N1CCN(C(=O)CCNS(=O)(=O)c2cc(Br)cnc2N)CC1	21% (inactive)
Cc1cc(C)n(C(C)CC(=O)N2CCc3ccccc32)n1 (stereo not drawn)	14.5% (inactive)
O=C(CC(Nc1ccccc1Cl)C(=O)O)c1ccccc1 (stereo not drawn)	-21.4% (inactive)
O=[N+]([O-])c1ccc(Sc2cccc[n+]2[O-])c2nonc12	93% (active)
Cc1cccc(-c2nc3c(c(SCC(=O)N4CCOCC4)n2)Cc2c(CO)cnc(C)c2O3)c1	42.3% (inactive)
COC(=O)C1=C(C)NC(C)=C(C(=O)OC)C1c1ccccn1	2.3% (inactive)
COc1ccc(N(CC(=O)NC(C)(C)C)C(=O)CCC(=O)Nc2nccs2)cc1	5.1% (inactive)
O=C(CSc1nc2ccccc2c(=O)[nH]1)Nc1cccc([N+](=O)[O-])c1	19.4% (inactive)
COc1ccc(N(C)C(=O)c2cnc(N3CCN(c4ncccn4)CC3)c3ccccc23)cc1	14.7% (inactive)
O=C(Nc1cnc2ccccc2c1)c1ccncc1	-72% (inactive)
Cc1sc2nc3c(C(=O)N4CCN(c5ccccn5)CC4)cccn3c(=O)c2c1C	3.3% (inactive)
CC1(C)CC(=O)C=C(NCc2cccs2)C1	1.3% (inactive)
Cc1ccc(S(=O)(=O)N/N=C\c2ccc([N+](=O)[O-])o2)cc1C	33.4% (inactive)
O=C1NCC(CN(c2ccccc2)c2ccccc2)O1 (stereo not drawn)	14.1% (inactive)
Cc1ccc(C(=O)C[n+]2ccc3ccccc3c2)cc1	9% (inactive)
CCOC(=O)N1CCN(C(=O)c2ccccc2NC(=O)c2ccc(C(C)(C)C)cc2)CC1	4.9% (inactive)
CCn1c(=O)cc(OCC(=O)N2CCc3ccccc32)c2ccccc21	17.9% (inactive)
C/C(=N/NC(=O)CN1CCN(Cc2ccccc2Cl)CC1)c1cccs1	20% (inactive)
CCCN1C2CCCC1CC(NC(=O)C1CCCCC1)C2 (stereo not drawn)	-3.5% (inactive)
Nc1c(-c2n[nH]c(=S)n2-c2ccc(Cl)cc2Cl)cnn1-c1ccccc1	-0.1% (inactive)

SMILES	inhibition
CCOC(=O)C1CCN(c2ncnc3c2cnn3-c2ccc(OC)cc2)CC1	23.8% (inactive)
Cc1ccc2nc(NC(=O)CCCc3nc4ccccc4s3)sc2c1	-14.6% (inactive)
CCCN1C(=O)/C(=C/c2ccc(C)o2)SC1=Nc1ccc(OCC)cc1	1.9% (inactive)
CCOC(=O)N1CCN(C(=O)CSc2nc3c(cnn3-c3ccccc3)c(=O)[nH]2)CC1	2.1% (inactive)
COc1ccccc1OCc1nnc(SCC(=O)N2CCCCC2)o1	-9.8% (inactive)
O=C(CSc1nc2ccccc2s1)N/N=C/c1ccc(C(=O)O)cc1	12.9% (inactive)
CC(C)(C)c1ccc(-n2ncc3c2CCCC3NC(=O)CCN2CCCCC2=O)cc1 (stereo not drawn)	17.1% (inactive)
CCOc1ccc(N2C(N)=NC(N)=NC2(C)C)cc1	-5.6% (inactive)
COc1ccc2[nH]c3c(N4CCN(Cc5ccc6c(c5)OCO6)CC4)ncnc3c2c1	3.4% (inactive)
O=C(O)c1cccc(-c2ccc(/C=C3/SC(=Nc4ccccc4)N(Cc4cccnc4)C3=O)o2)c1	53.1% (active)
COc1ccc(N2C(N)=NC(N)=NC2(C)C)cc1	-2.7% (inactive)
O=c1sc2ccccc2c(N2CCOCC2)c1[N+](=O)[O-]	8.4% (inactive)
C=CCn1c(C)cc(C(=O)COc2ccc(S(=O)(=O)N3CCCC3)cc2[N+](=O)[O-])c1C	-1.6% (inactive)
CCN1C=CC(=C2C(=O)c3ccccc3C2=O)C=C1	54.1% (active)
COc1ccc(S(=O)(=O)N(CC(=O)NCc2ccccn2)Cc2ccccc2)cc1	-13.2% (inactive)
Cc1cc(NC(=O)CSc2nnc(CNC(=O)c3c(F)cccc3F)o2)no1	-3.4% (inactive)
O=C(c1ccc(S(=O)(=O)Cc2cc(F)ccc2F)c([N+](=O)[O-])c1)N1CCCC1	3.3% (inactive)
CCCCCCCC(=O)N/N=C/c1ccc([N+](=O)[O-])o1	16.9% (inactive)
Nc1ccc(Oc2cc(N)cc(Oc3ccccc3)c2)cc1	-93.4% (inactive)
BrC(=C\c1ccccc1)/C=N/Nc1nc(N2CCOCC2)nc(N2CCOCC2)n1	-54.1% (inactive)
Cc1ccc(Sc2ccc(NC(=O)CCl)cc2)cc1C	0.9% (inactive)
O=C(OCCCN1CCOCC1)c1ccc(O)c(O)c1	11.1% (inactive)
COc1ccc(CN(Cc2nc3ccccc3c(=O)[nH]2)C(=O)c2ccco2)cc1	6.4% (inactive)
COc1ccc(NS(=O)(=O)/C=C/c2ccccc2)cc1	17.1% (inactive)
CCCC(=O)N1CCN(c2ccc([N+](=O)[O-])cc2Cl)CC1	-6.8% (inactive)

SMILES	inhibition
COc1ccc(CC(=O)Nc2ccc3c(c2)CCC3)cc1OC	53.3% (active)
CC(C)(C)c1ccc(C(=O)Nc2ccc(NC(=O)C(=O)O)cc2)o1	9.4% (inactive)
Nc1ccc2c(c1)OC1(CCCCC1)O2	13.4% (inactive)
O=C(Nc1nc2ccc(F)cc2s1)c1cccs1	-118% (inactive)
Cc1noc(C)c1C(=O)N1CCC2(CC1)Oc1ccc(F)cc1C(=O)C21CC(c2ccc(Cl)cc2)=NO1 (stereo not drawn)	13% (inactive)
O=C1CCCN2N=C(SCC(=O)Nc3cccc(C(F)(F)F)c3)SC2=N1	58.1% (active)
Cc1ncc(CO)c(CNc2ccc(-c3nc4ccccc4[nH]3)cc2)c1O	-99.7% (inactive)
CCn1c(SCC(=O)Nc2nc(-c3ccccc3)cs2)nnc1-c1ccccc1O	11.1% (inactive)
COc1cccc(OC)c1C(=O)Nc1ccc(N2CCN(C(=O)c3ccco3)CC2)cc1	0.8% (inactive)
Cc1ccccc1C(=O)N1CCN(c2ccc(NC(=O)c3ccc4c(c3)OCO4)cc2)CC1	-42.4% (inactive)
Cc1cc(C(=O)COc2cccnc2[N+](=O)[O-])c(C)n1-c1ccccc1	20.6% (inactive)
COc1ccc(-c2cc(-c3ccc(Cl)cc3)c(C#N)c(SCC(=O)O)n2)cc1	62.5% (active)
CCc1ccccc1NC(=O)CN(C)C(=O)CN1C(=O)NC2(CCCCCC2)C1=O	9.4% (inactive)
O=C(NCc1ccon1)C1CCC(=O)N(CCc2ccc(Cl)cc2)C1 (stereo not drawn)	6.3% (inactive)
CCOc1ccc(N=C2NC(=O)S/C2=C\c2ccc(Cl)cc2)cc1	-11% (inactive)
CCOCC(=O)Nc1ccccc1C(=O)O	5.3% (inactive)
COc1cc(NC(=O)C2CCCCC2)c2ncccc2c1	7.2% (inactive)
O=C(Nc1ccc2ccccc2n1)Nc1ccccc1F	-1.1% (inactive)
COc1cc2cc(Br)cc(Br)c2nc1C	5.9% (inactive)
CN(C)S(=O)(=O)c1cccc(NC(=O)c2ccncc2)c1	12.4% (inactive)
CC(=O)c1c(C)[nH]c(C(=O)OCC(=O)Nc2ccc(Cl)cc2[N+](=O)[O-])c1C	51% (active)
COc1ccc(NC(=O)CSc2nc3nc(-c4cccs4)cc(C(F)(F)F)c3c(=O)[nH]2)c(OC)c1	22.2% (inactive)
O=C(CSc1ccc(-c2ccc(Cl)cc2)nn1)N1CCCc2ccccc21	-10.9% (inactive)
CCN(CC)C(=O)c1ccc2c(=O)n(Cc3cccc(Br)c3)c(=S)[nH]c2c1	58.7% (active)
COc1ccc(CNC2CCSc3ccccc32)cc1OC (stereo not drawn)	23.3% (inactive)

SMILES	inhibition
COc1ccc(Nc2cc(Nc3ccc(OC)cc3)ncn2)cc1	-19.7% (inactive)
CN1CCN(C(=O)/C=C/c2c(F)cccc2Cl)CC1	9.9% (inactive)
Cc1ccc(-c2csc(N3CCN(CCCn4c(C(F)(F)F)nc5ccccc54)CC3)n2)cc1	19.9% (inactive)
COc1ccc(/C(N)=N/OC(=O)Cc2ccccc2[N+](=O)[O-])cc1	-2.6% (inactive)
COc1ccc(CCNc2oc(COc3ccc(F)cc3)nc2C#N)cc1	-49.7% (inactive)
CC(=O)c1sc(-c2ccc(F)cc2F)nc1C	-0.7% (inactive)
O=C(CSc1nc2ccccc2s1)N/N=C/c1ccccc1C(=O)O	56.5% (active)
CCOc1ccc2[nH]c(=O)c(CN(CC3CCCN3CC)C(=O)NCc3ccccc3)cc2c1 (stereo not drawn)	13.6% (inactive)
CCOC(=O)c1sc2nc(C)nc(NCc3ccccc3)c2c1C	22% (inactive)
CC(=O)c1cccc(NC(=O)C2C3CCC(C3)C2C(=O)O)c1 (stereo not drawn)	4.1% (inactive)
CCOCCCNC(=O)/C(C#N)=C/c1ccc(C(=O)OC)cc1	15.4% (inactive)
Cc1ccc(C)c(S(=O)(=O)NCc2ccncc2)c1	22.5% (inactive)
C/C(CC(=O)NCc1ccc(Cl)cc1)=N\NC(=O)c1ccccc1F	4.7% (inactive)
Oc1ccc(-c2nc3ccccc3s2)cc1	-198% (inactive)
O=C(CCS(=O)(=O)c1ccccc1)NC1CCCCC1	-43.9% (inactive)
O=[N+]([O-])c1ccc(C2OCCO2)cc1CS(=O)(=O)c1ccccc1	-3.4% (inactive)
O=C(Nc1cc(Cl)ccc1O)c1cc2n(n1)C(C(F)(F)F)CC(c1ccc3c(c1)OCO3)N2 (stereo not drawn)	53.1% (active)
FC(F)(F)c1cc(-c2ccccc2)nc2ncnn12	-1.1% (inactive)
C=CCn1c(-c2cccn(Cc3ccccc3)c2=O)n[nH]c1=S	15.3% (inactive)
Cc1nc2ncnn2c(N2CCN(C(c3ccccc3)c3ccccc3)CC2)c1C	11.8% (inactive)
CC1CCN(C(=O)Cn2c(=O)oc3ccccc32)CC1	-2.3% (inactive)
CCCCC1=CC2=CC(=O)C(C)(OC(=O)CC)C(=O)C2=CN1C1CCCC1 (stereo not drawn)	33.3% (inactive)
Cc1ccc(NC(=O)N2CCCC2C(=O)Nc2ccc3c(c2)OCCO3)cc1 (stereo not drawn)	-15.1% (inactive)
